Assay results from PubChem BioAssay (Tox21).
Where “and” joins values, the source holds several entries; their conditions need not be identical. Equal entries are not always repeated. Records with an inconclusive call do not appear. A call without a number means that no potency is given here. The source holds several records for some structures; these can differ, active in one and inactive in another. Calls of active or inactive are those of the source. Unless noted, the call rests on the fitted dose curve.

Legend:
[1] = Nuclear factor erythroid 2-related factor 2/antioxidant responsive element (Nrf2/ARE) small molecule agonists: qHTS cell viability counter screen in human keratinocytes (AID 1919968; active means well fitted curve in the direction sought with a large enough effect in the repeat runs; an effect the other way counts as inactive or inconclusive; further: nearly all actives have a fitted effect of over 55% in size; further: potency means the concentration at half of the fitted maximal effect)
In short: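 Measured as CellTiter-Fluor fluorescence, this readout tracks cytotoxicity in the same wells as the ARE-luciferase screen. HaCaT reporter cells (1,500/well) received compounds after a 5 h pre-incubation and were exposed for 23 h.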

[2] = biological target: KiSS-1 receptor (Homo sapiens) (UniProt Q969F8); assay: Human kisspeptin (KISS1R) small molecule agonists, calcium flux assay in KISS1R-HEK293 cells (AID 1920064; active means well fitted curve in the direction sought with a large enough effect in the repeat runs; an effect the other way counts as inactive or inconclusive)
In short: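 Measures KISS1R agonism through calcium-sensitive dye fluorescence in stably transfected HEK293 cells, read for 3 min after pin-tool compound delivery; 15-point titrations in triplicate.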

[3] = G protein-coupled receptor (GPCR) small molecule agonists, calcium flux assay: HEK293 wild type cell line counter screen (AID 1920065)
In short: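 Readout: fluorescence at 480 nm excitation/540 nm emission, sampled at 1 s intervals for 3 min. Cells had been cultured 18 h, then dye-loaded 1 h at 37 C before compound or ATP addition.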

[4] = p53 small molecule agonists, cell-based qHTS assay with human liver microsomes: qHTS cell viability counter screen (AID 1963579); further: nearly all actives have a fitted effect of over 45% in size; further: potency means the concentration at half of the fitted maximal effect
In short: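 Cells carrying the p53 response-element beta-lactamase reporter are treated for 16 h at 37 C with test compounds in the presence of human liver microsomes and NADPH (both 0.5 mg/mL final); ATP-based CellTiter-Glo luminescence then reports viability.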

[5] = p53 small molecule agonists, cell-based qHTS assay with rat liver microsomes: qHTS cell viability counter screen (AID 1963580); further: nearly all actives have a fitted effect of over 45% in size; further: potency means the concentration at half of the fitted maximal effect
In short: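 HCT-116 p53RE-bla, 4,000 cells/well, 5 h pre-incubation; cpd + rat liver microsomes 0.5 mg/mL + NADPH 0.5 mg/mL (final); 16 h, 37 C; CellTiter-Glo, 30 min RT; luminescence.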

[6] = p53 small molecule agonists, cell-based qHTS assay: qHTS cell viability counter screen (AID 1963581); further: nearly all actives have a fitted effect of over 45% in size; further: potency means the concentration at half of the fitted maximal effect
In short: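 In the same plates used for the p53 bla reporter, HCT-116 cells given compounds for 16 h at 37 C received CellTiter-Glo; luminescence was recorded 30 min later at room temperature.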

[7] = p53 small molecule agonists, cell-based qHTS assay (AID 1963582; active means well fitted activation curve with a large enough effect in the signal ratio in the repeat runs, not every such curve was filed as active; the % refers to the signal ratio)
In short: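 Compounds are pin-transferred in DMSO onto p53RE-bla cells and incubated 16 h at 37 C. The B/G FRET beta-lactamase substrate is then applied for 2 h at RT and fluorescence recorded.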

[8] = biological target: 5-hydroxytryptamine receptor 2A (Homo sapiens) (UniProt P28223); assay: 5-hydroxytryptamine receptor 2A (HTR2A) small molecule antagonists, cell-based qHTS assay (AID 1963586); further: nearly all actives have a fitted effect of over 45% in size; further: potency means the concentration at half of the fitted maximal effect
In short: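 Antagonist-mode intracellular calcium assay: DOI (4 nM) added after 5 min compound pre-incubation at room temperature to dye-loaded HTR2A-CHO cells. Fluorescence followed for 3 min, sampled every second.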

[9] = biological target: 5-hydroxytryptamine receptor 2A (Homo sapiens) (UniProt P28223); assay: 5-hydroxytryptamine receptor 2A (HTR2A) small molecule agonists, cell-based qHTS assay (AID 1963587); further: nearly all actives have a fitted effect of over 30% in size; further: potency means the concentration at half of the fitted maximal effect
In short: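 Kinetic calcium-flux fluorescence (2 min, 1 sec intervals) after compound addition in agonist mode. HTR2A-CHO cells were cultured 18 h, then dye-loaded 1 h at 37 C.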

[10] = biological target: Muscarinic acetylcholine receptor M1 (Homo sapiens) (UniProt P11229); assay: Cholinergic receptor muscarinic 1 (CHRM1) small molecule antagonists, cell-based qHTS assay (AID 1963588); further: nearly all actives have a fitted effect of over 40% in size; further: potency means the concentration at half of the fitted maximal effect
In short: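 CHRM1-CHO calcium-flux assay, antagonist mode. Cells were seeded 18 h, dye-loaded 1 h at 37 C and given compound for 5 min at RT, then acetylcholine was added at 50nM. FDSS fluorescence was read 3 min; 15 concentrations, three runs.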

[11] = biological target: Muscarinic acetylcholine receptor M1 (Homo sapiens) (UniProt P11229); assay: Cholinergic receptor muscarinic 1 (CHRM1) small molecule agonists, cell-based qHTS assay (AID 1963589); further: nearly all actives have a fitted effect of over 35% in size; further: potency means the concentration at half of the fitted maximal effect
In short: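 Each compound was tested at 15 concentrations across three independent runs on dye-loaded CHO cells stably expressing human CHRM1, reading intracellular calcium fluorescence kinetically at 1 sec intervals.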

[12] = cAMP Responsive Elements (CRE) small molecule agonists, cell-based qHTS assay (AID 1963590)
In short: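 Cell line: CRE-bla HEK 293T; medium DMEM/10% dialyzed FBS/0.1 mM NEAA/1 mM pyruvate/25 mM HEPES; 3 h compound exposure; beta-lactamase FRET readout after 2 h substrate loading at RT.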

[13] = cAMP Responsive Elements (CRE) small molecule antagonists, cell-based qHTS assay (AID 1963591; active means well fitted inhibition curve with a large enough effect in the signal ratio in the repeat runs, not every such curve was filed as active; the % refers to the signal ratio)
In short: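 Inhibition of NKH477-driven (0.25 uM final) CRE-beta-lactamase signal in HEK293T cells, 3 h compound exposure at 37 °C, detected by FRET substrate fluorescence.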

[14] = biological target: Beta-2 adrenergic receptor (Homo sapiens) (UniProt P07550); assay: Adrenergic beta2 receptor (ADRB2) small molecule antagonists, cell-based qHTS assay (AID 1963592); further: nearly all actives have a fitted effect of over 50% in size; further: potency means the concentration at half of the fitted maximal effect
In short: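 Cells (CHO, stable ADRB2 overexpression) incubated 18-20hr at 37C; compounds added from DMSO; agonist mix (1nM isoproterenol, 100uM IBMX, 25uM Ro-20-1724) added; 0.5hr RT; d2-cAMP and anti-cAMP-cryptate added; 1hr RT; 665/615 nm read.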

[15] = biological target: D(2) dopamine receptor (Homo sapiens) (UniProt P14416); assay: Dopamine D2 receptor (DRD2) small molecule agonists, cell-based qHTS assay (AID 1963594); further: nearly all actives have a fitted effect of over 35% in size; further: potency means the concentration at half of the fitted maximal effect
In short: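 cAMP accumulation in DRD2-HEK293 cells measured by HTRF after 1 h detection; compounds added 10 min before NKH477 (200nM […]) forskolin-analogue stimulation, 30 min at room temperature, with Ro20-1724 present at 0.1 mM final.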

[16] = biological target: D(2) dopamine receptor (Homo sapiens) (UniProt P14416); assay: Dopamine D2 receptor (DRD2) small molecule antagonists, cell-based qHTS assay (AID 1963595; active means well fitted inhibition curve with a large enough effect in the signal ratio in the repeat runs, with a control signal flat; the % refers to the signal ratio)
In short: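 Readout: HTRF cAMP, cAMP-d2 competing with cellular cAMP for anti-cAMP cryptate, read after 1 h. Cells: DRD2-HEK293. Conditions: 0.1 mM Ro20-1724, 12 nM quinpirole, 200 nM NKH477, 30 min RT.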

[17] = p53 small molecule agonists, cell-based qHTS assay with rat liver microsomes (AID 1963578)
In short: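 Read-out is beta-lactamase reporter fluorescence (LiveBLAzer, 2 h, room temperature, dark) in p53RE-bla cells treated 16 h at 37 C with compound, rat liver microsomes and NADPH, both 0.5 mg/mL final.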

[18] = biological target: Beta-2 adrenergic receptor (Homo sapiens) (UniProt P07550); assay: Adrenergic beta2 receptor (ADRB2) small molecule agonists, cell-based qHTS assay (AID 1963593);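 further: CHO cells stably overexpressing human ADRB2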
In short: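 CHO cells stably over-expressing ADRB2 were plated overnight at 37C, then dosed with compounds plus a stimulation mix containing 100uM IBMX and 25uM Ro-20-1724 for 0.5hr at room temperature. cAMP was measured by HTRF competition, 1hr.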

[19] = biological target: Gonadotropin-releasing hormone receptor (Homo sapiens) (UniProt P30968); assay: Human gonadotropin-releasing hormone receptor (GnRHR) small molecule agonists, calcium flux assay in GnRHR-HEK293 cells (AID 1920063); further: nearly all actives have a fitted effect of over 35% in size; further: potency means the concentration at half of the fitted maximal effect
In short: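 Fluorescence kinetics (480 nm excitation, 540 nm emission; 3 min, 1 s steps) report calcium mobilisation in human GnRHR-HEK293 cells in agonist mode. Dye incubation: 1 h, 37 C.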

[20] = p53 small molecule agonists, cell-based qHTS assay with human liver microsomes (AID 1963577); further: potency means the concentration at half of the fitted maximal effect
In short: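 Compounds act here after metabolic activation: human liver microsomes and NADPH, both at 0.5 mg/mL final, were co-added to p53RE-bla cells. Incubation ran 16 h at 37 C, followed by LiveBLAzer detection.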

Sequence of 5-hydroxytryptamine receptor 2A (Homo sapiens) (P28223 whole entry, looked up): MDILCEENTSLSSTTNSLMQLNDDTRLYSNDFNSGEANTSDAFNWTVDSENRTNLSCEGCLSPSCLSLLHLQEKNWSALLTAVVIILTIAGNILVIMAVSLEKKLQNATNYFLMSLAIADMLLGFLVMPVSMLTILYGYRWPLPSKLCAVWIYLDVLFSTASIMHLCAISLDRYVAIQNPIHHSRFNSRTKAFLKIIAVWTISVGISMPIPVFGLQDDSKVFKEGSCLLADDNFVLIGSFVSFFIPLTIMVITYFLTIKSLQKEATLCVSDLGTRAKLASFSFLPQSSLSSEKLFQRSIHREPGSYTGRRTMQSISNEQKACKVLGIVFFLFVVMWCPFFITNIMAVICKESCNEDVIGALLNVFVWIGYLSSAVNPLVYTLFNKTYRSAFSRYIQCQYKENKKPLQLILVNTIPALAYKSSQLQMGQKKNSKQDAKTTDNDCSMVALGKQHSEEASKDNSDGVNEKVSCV
Sequence of KiSS-1 receptor (Homo sapiens) (Q969F8 whole entry, looked up): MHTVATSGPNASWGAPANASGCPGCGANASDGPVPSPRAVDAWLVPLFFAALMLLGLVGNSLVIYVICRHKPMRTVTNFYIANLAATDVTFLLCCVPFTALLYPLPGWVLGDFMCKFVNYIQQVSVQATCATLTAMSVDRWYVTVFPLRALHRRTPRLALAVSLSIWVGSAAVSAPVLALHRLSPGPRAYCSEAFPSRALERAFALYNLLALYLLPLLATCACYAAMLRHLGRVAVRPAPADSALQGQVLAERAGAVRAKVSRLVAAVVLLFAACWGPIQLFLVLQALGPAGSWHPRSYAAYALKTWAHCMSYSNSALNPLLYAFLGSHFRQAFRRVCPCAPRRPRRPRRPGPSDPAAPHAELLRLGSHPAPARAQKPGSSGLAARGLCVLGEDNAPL
Sequence of Gonadotropin-releasing hormone receptor (Homo sapiens) (P30968 whole entry, looked up): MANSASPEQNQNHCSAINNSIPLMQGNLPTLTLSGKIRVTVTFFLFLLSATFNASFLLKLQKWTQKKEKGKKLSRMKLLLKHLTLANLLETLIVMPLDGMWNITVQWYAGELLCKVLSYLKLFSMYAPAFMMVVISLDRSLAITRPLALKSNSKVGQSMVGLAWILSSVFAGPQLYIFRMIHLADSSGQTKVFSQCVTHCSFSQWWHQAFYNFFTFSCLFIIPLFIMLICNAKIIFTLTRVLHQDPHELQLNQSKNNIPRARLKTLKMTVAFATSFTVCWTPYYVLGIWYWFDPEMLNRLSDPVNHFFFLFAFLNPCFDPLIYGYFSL
Sequence of Muscarinic acetylcholine receptor M1 (Homo sapiens) (P11229 whole entry, looked up): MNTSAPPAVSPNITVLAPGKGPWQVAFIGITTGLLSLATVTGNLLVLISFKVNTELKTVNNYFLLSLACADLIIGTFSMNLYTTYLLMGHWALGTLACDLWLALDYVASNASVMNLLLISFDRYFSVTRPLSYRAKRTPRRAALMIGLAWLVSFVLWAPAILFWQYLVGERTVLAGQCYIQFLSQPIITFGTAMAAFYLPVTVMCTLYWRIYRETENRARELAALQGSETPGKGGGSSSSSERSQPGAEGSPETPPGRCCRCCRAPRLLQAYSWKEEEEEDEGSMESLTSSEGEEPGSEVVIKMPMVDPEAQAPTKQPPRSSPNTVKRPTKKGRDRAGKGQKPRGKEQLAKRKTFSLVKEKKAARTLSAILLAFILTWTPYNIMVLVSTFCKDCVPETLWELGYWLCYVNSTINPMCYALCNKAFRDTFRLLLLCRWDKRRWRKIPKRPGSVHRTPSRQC
Sequence of Beta-2 adrenergic receptor (Homo sapiens) (P07550 whole entry, looked up): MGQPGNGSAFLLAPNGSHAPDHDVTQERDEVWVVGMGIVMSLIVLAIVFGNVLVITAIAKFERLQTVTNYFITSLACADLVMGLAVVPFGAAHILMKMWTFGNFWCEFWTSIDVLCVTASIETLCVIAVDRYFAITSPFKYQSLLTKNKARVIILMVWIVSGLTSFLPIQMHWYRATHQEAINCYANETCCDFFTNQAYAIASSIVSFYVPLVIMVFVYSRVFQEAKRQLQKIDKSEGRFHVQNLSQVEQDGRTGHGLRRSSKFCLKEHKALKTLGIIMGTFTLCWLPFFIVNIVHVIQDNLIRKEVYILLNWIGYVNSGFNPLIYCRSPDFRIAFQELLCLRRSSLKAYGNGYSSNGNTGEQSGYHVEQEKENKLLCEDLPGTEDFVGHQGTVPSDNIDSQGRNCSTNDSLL
Sequence of D(2) dopamine receptor (Homo sapiens) (P14416 whole entry, looked up): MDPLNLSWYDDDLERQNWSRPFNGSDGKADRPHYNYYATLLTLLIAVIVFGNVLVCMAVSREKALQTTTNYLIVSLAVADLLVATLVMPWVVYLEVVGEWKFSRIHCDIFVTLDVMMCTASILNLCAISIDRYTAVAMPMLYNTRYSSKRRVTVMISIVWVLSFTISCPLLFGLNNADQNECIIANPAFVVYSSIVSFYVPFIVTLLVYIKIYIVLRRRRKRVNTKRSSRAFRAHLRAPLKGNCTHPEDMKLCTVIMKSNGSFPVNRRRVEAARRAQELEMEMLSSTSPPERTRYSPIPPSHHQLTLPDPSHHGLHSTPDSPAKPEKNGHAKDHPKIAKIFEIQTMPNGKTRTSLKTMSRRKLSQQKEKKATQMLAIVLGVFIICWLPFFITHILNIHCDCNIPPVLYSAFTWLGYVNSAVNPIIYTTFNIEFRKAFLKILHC

SMILES	Potency [1]	Potency [2]	Potency [3]	Potency [4]	Potency [5]	Potency [6]	Potency [7]	Potency [8]	Potency [9]	Potency [10]	Potency [11]	Potency [12]	Potency [13]	Potency [14]	Potency [15]	Potency [16]	Potency [17]	Potency [18]	Potency [19]	Potency [20]
CNC(=O)Oc1cccc2c1OC(C)(C)C2	inactive	inactive	inactive	inactive	inactive	inactive	inactive	inactive	inactive	inactive	inactive	inactive	inactive	inactive	inactive	inactive				
O=C(NCc1cccnc1)Nc1ccc([N+](=O)[O-])cc1	inactive	inactive	inactive	inactive	inactive	inactive	inactive		inactive	inactive	inactive	inactive	inactive	inactive	inactive	inactive	inactive			
CCCCCCCCCC(CC)c1ccc(S(=O)(=O)O)cc1 (configuration not stated)	inactive and 26.6 µM (active)	inactive	inactive	inactive	inactive and 40.8 µM (active)	inactive and 48.5 µM (active)				inactive		inactive	inactive	inactive	inactive and 54.5 µM (active)	inactive		inactive		
O=P1(NCCCl)OCCCN1CCCl (configuration not stated)	inactive	inactive	inactive	inactive	inactive	inactive						inactive		inactive	inactive	inactive		inactive		
CN=C=S	inactive	inactive	inactive	inactive	inactive	inactive	inactive	inactive	44 µM (active) and inactive	inactive	inactive	inactive	inactive	inactive	inactive	inactive	inactive	inactive	inactive	inactive
CCOP(=O)(CN(CCO)CCO)OCC	inactive	inactive	inactive	inactive	inactive	inactive	inactive		inactive	inactive	inactive	inactive	inactive	inactive	inactive	inactive	inactive	inactive	inactive	inactive
OCCCCO	inactive	inactive	inactive	inactive		inactive	inactive	inactive	inactive	inactive	inactive	inactive	inactive	inactive	inactive	inactive	inactive		inactive	inactive
CCOP(=S)(OCC)O/N=C(\C#N)c1ccccc1	inactive	inactive	inactive	inactive	inactive	inactive	inactive	inactive	inactive	inactive	inactive	inactive	inactive	inactive	inactive	inactive		inactive	inactive	2.57 µM (active)
COP(=O)(NC(C)=O)SC (configuration not stated)	inactive	inactive	inactive	inactive	inactive	inactive	inactive	inactive		inactive	inactive	inactive	inactive	inactive	inactive	inactive	inactive	inactive	inactive	
O=C(O)CCCOc1ccc(Cl)cc1Cl	inactive	inactive	inactive	inactive and 29.4 µM (active)	inactive	inactive		inactive	inactive	inactive	inactive			inactive	inactive	inactive	inactive	inactive	inactive	inactive
CCOC(=S)S	27.3 µM (active) and 18.3 µM (active)	inactive	inactive	inactive	inactive	inactive	inactive	inactive	inactive	inactive	inactive	inactive	inactive	inactive	inactive	inactive	inactive		inactive	inactive
CCC[CH2][Sn]([Cl])([Cl])[Cl]	inactive	inactive	inactive	inactive	inactive	inactive	inactive	inactive	inactive	inactive	inactive	inactive	inactive	inactive		inactive	inactive		inactive	inactive
C=CC(=O)OCC(CC)CCCC (configuration not stated)	inactive	inactive	inactive	inactive	inactive	inactive		inactive	inactive	inactive	inactive	inactive	inactive	inactive	inactive	inactive	inactive		inactive	inactive
CC(C)(C)OOC(=O)c1ccccc1	inactive	inactive	inactive	inactive	inactive	inactive	inactive		inactive	13.3 µM (active) and inactive	inactive	inactive	inactive	inactive	inactive	inactive	inactive	inactive	inactive	inactive
C[CH2][Hg][S]c1ccccc1C(=O)O	1.22 µM (active) and 5.96 µM (active)	inactive	inactive	10.2 µM (active) and 11.2 µM (active)	18.2 µM (active) and 9.98 µM (active)	10.2 µM (active) and 11.2 µM (active)		18.8 µM (active)	43.6 µM (active) and 21.3 µM (active)	inactive	54.9 µM (active) and 19 µM (active)			27.3 µM (active) and inactive	16.6 µM (active)	inactive	inactive		38.9 µM (active)	inactive
